# Test results as given in PMC9838217, “Structure of SALL4 zinc finger domain reveals link between AT-rich DNA binding and Okihiro syndrome”.
# Positions count from the first letter of the chain named.
# Biological target: T1, SALL4 ZFC4 R900W (HT-SELEX) (Mus musculus, UniProt Q8BX22 870-940, R900W)
# T1 sequence: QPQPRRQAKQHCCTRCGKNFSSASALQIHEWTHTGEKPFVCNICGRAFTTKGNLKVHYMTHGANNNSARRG
# Test: HT-SELEX; high values mean tight binding
# Conditions: protein: recombinant; vector His6-GST; dsDNA, one strand shown
# Summary of the method: (§1)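 Binding signal is expressed as fold change in each canonical k-mer's read fraction over the initial random library. To obtain it, 1 µg of purified recombinant mouse SALL4 zinc finger cluster 4 (residues 870–940) was incubated for 10 min at room temperature with library DNA (1.5 µg first cycle, 200 ng later cycles) in 100 µl of 10 mM Tris–HCl pH 7.5, 50 mM NaCl, poly(dI-dC) and DTT. Ni2+ bead-captured complexes went through washing, PCR amplification and reselection for up to 6 cycles, in triplicate, before MiSeq sequencing and scanning for 6-mers.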
row,Sequence,binding signal [fold-change vs cycle 0]
1,GGAAGA,1.12 ± 0.0339
2,GCATAA,1.11 ± 0.0331
3,CAGATA,1.33 ± 0.0549
4,ACTCCA,1.03 ± 0.0645
5,AAACGA,1.16 ± 0.0331
6,CATCTC,1.01 ± 0.0376
7,ACTGAG,1.01 ± 0.0326
8,CATAGA,1.37 ± 0.0567
9,AAACCT,1.34 ± 0.0189
10,TAAGAA,2.2 ± 0.155
11,ATTTGG,1.09 ± 0.0268
12,AGGATG,1.04 ± 0.0516

# Biological target: T2, SALL4 ZFC4 G921D (HT-SELEX) (Mus musculus, UniProt Q8BX22 870-940, G921D)
# T2 sequence: T1 sequence with W31R, G52D
# Test: HT-SELEX; high values mean tight binding
# Conditions: protein: recombinant; vector His6-GST; dsDNA, one strand shown
# Summary of the method: as §1
row,Sequence,binding signal [fold-change vs cycle 0]
1,AACTGA,1.35 ± 0.0948
2,AATACC,1.3 ± 0.0234
3,CATGAA,1.36 ± 0.0809
4,AATCCT,1.47 ± 0.113
5,AGGTAA,1.45 ± 0.089
6,AAACGA,1.16 ± 0.0214
7,AGTCAG,0.958 ± 0.0631
8,GAGGAA,1.03 ± 0.0774
9,AAGGAT,1.54 ± 0.145
10,CCTATA,1.35 ± 0.0515
11,AAGGGT,1.01 ± 0.0322
12,AAGGTA,1.42 ± 0.11
13,GATCAA,1.36 ± 0.0523
14,GAAAAC,1.19 ± 0.0327
15,ACTTCA,1.4 ± 0.125
16,AACTAG,1.31 ± 0.0994
17,AAGATG,1.39 ± 0.12
18,ACTAGG,1.01 ± 0.0534
19,AGCATA,1.26 ± 0.0447
20,AATCAG,1.32 ± 0.103
21,ATGTAG,1.34 ± 0.129
22,ACATGT,1.4 ± 0.056
23,CTCTTC,1.238 ± 0.012
